Measurements from publication PMC11006913.
Numbering of substitutions follows the chain as printed.

How the values were obtained:
Assay in all cases: PBM; 200 nM protein, PBS
Details in all cases: dsDNA, one strand shown
CRX [1] = biological target: CRX (Homo sapiens, UniProt O43186 26-111)
CRX [2] = biological target: CRX (Homo sapiens, UniProt O43186 26-111, E42D)
CRX [3] = biological target: CRX (Homo sapiens, UniProt O43186 26-111, R41L)
VAX1 [4] = biological target: VAX1 (Homo sapiens, UniProt Q5SQQ9 86-172)
Sequence of VAX1 (Homo sapiens, UniProt Q5SQQ9 86-172) (Q5SQQ9 86-172): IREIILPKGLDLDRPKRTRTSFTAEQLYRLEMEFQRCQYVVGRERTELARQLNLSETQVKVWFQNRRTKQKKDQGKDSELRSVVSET

VAX1 [5] = biological target: VAX1 (Homo sapiens, UniProt Q5SQQ9 86-172, T142I)
Sequence of VAX1 (Homo sapiens, UniProt Q5SQQ9 86-172, T142I) (Q5SQQ9 86-172 T142I): as the sequence (Q5SQQ9 86-172) above, with T57I counted along it

HESX1 [6] = biological target: HESX1 (Homo sapiens, UniProt Q9UBX0 95-180, R109Q)
Sequence of HESX1 (Homo sapiens, UniProt Q9UBX0 95-180, R109Q) (Q9UBX0 95-180 R109Q): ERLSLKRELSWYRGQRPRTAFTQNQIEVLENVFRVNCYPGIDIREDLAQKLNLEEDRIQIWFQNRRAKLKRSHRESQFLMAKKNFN

HESX1 [7] = biological target: HESX1 (Homo sapiens, UniProt Q9UBX0 95-180, P111T)
Sequence of HESX1 (Homo sapiens, UniProt Q9UBX0 95-180, P111T) (Q9UBX0 95-180 P111T): as the sequence (Q9UBX0 95-180 R109Q) above, with Q15R, P17T counted along it

HOXB9 = HOXB9 (Homo sapiens, UniProt P17482 171-250, T197M)
Sequence of HOXB9 (P17482 171-250 T197M): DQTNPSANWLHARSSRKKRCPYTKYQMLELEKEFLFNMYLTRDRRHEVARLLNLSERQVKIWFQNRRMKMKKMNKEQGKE

ALX4 [8] = biological target: ALX4 (Homo sapiens, UniProt Q9H161 200-286)
Sequence of ALX4 (Homo sapiens, UniProt Q9H161 200-286) (Q9H161 200-286): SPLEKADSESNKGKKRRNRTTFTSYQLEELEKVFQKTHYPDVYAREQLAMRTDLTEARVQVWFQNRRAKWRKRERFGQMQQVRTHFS

PAX4 [9] = biological target: T1, PAX4 (Homo sapiens, UniProt O43316 9-242, R200K)
T1 sequence: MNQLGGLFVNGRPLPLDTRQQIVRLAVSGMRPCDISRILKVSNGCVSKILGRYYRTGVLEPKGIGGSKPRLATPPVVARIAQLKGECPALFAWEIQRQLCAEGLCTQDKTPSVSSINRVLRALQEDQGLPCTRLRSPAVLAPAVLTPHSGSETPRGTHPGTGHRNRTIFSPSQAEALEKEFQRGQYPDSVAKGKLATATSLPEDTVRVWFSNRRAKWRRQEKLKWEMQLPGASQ

ALX4 [10] = biological target: ALX4 (Homo sapiens, UniProt Q9H161 200-286, Q225E)
Sequence of ALX4 (Homo sapiens, UniProt Q9H161 200-286, Q225E) (Q9H161 200-286 Q225E): as the sequence (Q9H161 200-286) above, with Q26E counted along it

ALX3 [11] = biological target: ALX3 (Homo sapiens, UniProt O95076 139-225, N203Q)
Sequence of ALX3 (Homo sapiens, UniProt O95076 139-225, N203Q) (O95076 139-225 N203Q): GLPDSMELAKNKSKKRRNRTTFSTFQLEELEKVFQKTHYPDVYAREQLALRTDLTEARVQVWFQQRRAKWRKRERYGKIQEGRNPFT

PAX4 [12] = biological target: T2, PAX4 (Homo sapiens, UniProt O43316 9-242, F177V)
T2 sequence: T1 sequence with F169V, K192R

ALX3 [13] = biological target: ALX3 (Homo sapiens, UniProt O95076 139-225)
Sequence of ALX3 (Homo sapiens, UniProt O95076 139-225) (O95076 139-225): as the sequence (O95076 139-225 N203Q) above, with Q65N counted along it

PAX4 [14] = biological target: T3, PAX4 (Homo sapiens, UniProt O43316 9-242, F177Y)
T3 sequence: T1 sequence with F169Y, K192R

ALX3 [15] = biological target: ALX3 (Homo sapiens, UniProt O95076 139-225, L168Q)
Sequence of ALX3 (Homo sapiens, UniProt O95076 139-225, L168Q) (O95076 139-225 L168Q): as the sequence (O95076 139-225 N203Q) above, with L30Q, Q65N counted along it

ALX3 [16] = biological target: ALX3 (Homo sapiens, UniProt O95076 139-225, L168V)
Sequence of ALX3 (Homo sapiens, UniProt O95076 139-225, L168V) (O95076 139-225 L168V): as the sequence (O95076 139-225 N203Q) above, with L30V, Q65N counted along it

HOXA4 = HOXA4 (Homo sapiens, UniProt Q00056 201-287, W262F)
Sequence of HOXA4 (Q00056 201-287 W262F): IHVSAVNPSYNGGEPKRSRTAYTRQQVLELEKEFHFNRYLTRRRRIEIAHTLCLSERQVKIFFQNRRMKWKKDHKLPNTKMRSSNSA

ALX3 [17] = biological target: ALX3 (Homo sapiens, UniProt O95076 139-225, N203S)
Sequence of ALX3 (Homo sapiens, UniProt O95076 139-225, N203S) (O95076 139-225 N203S): as the sequence (O95076 139-225 N203Q) above, with Q65S counted along it

PRRX1 = PRRX1 (Homo sapiens, UniProt P54821 80-166)
Sequence of PRRX1 (P54821 80-166): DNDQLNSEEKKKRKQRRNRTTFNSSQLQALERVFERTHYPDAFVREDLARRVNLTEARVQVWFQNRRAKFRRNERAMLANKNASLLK

Sequence of CRX (Homo sapiens, UniProt O43186 26-111, R41L) (O43186 26-111 R41L): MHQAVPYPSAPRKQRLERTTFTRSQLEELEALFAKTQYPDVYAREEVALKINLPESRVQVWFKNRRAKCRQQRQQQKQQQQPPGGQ
Sequence of CRX (Homo sapiens, UniProt O43186 26-111) (O43186 26-111): as the sequence (O43186 26-111 R41L) above, with L16R counted along it
Sequence of CRX (Homo sapiens, UniProt O43186 26-111, E42D) (O43186 26-111 E42D): as the sequence (O43186 26-111 R41L) above, with L16R, E17D counted along it

Q: Which binding signal (CRX [1]) does the source give for CGGTCCAA here?
A: 8.48 upbm affinity estimate (log intensity, higher = more binding, comparable within an allelic series)

Q: What about the binding signal (CRX [2]) of the same sequence?
A: 8.43 upbm affinity estimate (log intensity, higher = more binding, comparable within an allelic series)

Q: And the binding signal (CRX [3])?
A: 8.25 upbm affinity estimate (log intensity, higher = more binding, comparable within an allelic series)

Q: What does the source list for ACGGCGGC?
A: binding signal (VAX1 [4]): 7.01 upbm affinity estimate (log intensity, higher = more binding, comparable within an allelic series); binding signal (VAX1 [5]): 7.25 upbm affinity estimate (log intensity, higher = more binding, comparable within an allelic series)

Q: CCAGCGCG was tested. Which binding signal (HESX1 [6]) did it give?
A: 6.45 upbm affinity estimate (log intensity, higher = more binding, comparable within an allelic series)

Q: What about the binding signal (HESX1 [7]) of the same sequence?
A: 6.49 upbm affinity estimate (log intensity, higher = more binding, comparable within an allelic series)

Q: CCGCGTCG was tested. Which binding signal (HESX1 [6]) did it give?
A: 6.5 upbm affinity estimate (log intensity, higher = more binding, comparable within an allelic series)

Q: And the binding signal (HESX1 [7])?
A: 6.49 upbm affinity estimate (log intensity, higher = more binding, comparable within an allelic series)

Q: CGGGCTCC was tested. Which binding signal (HOXB9) did it give?
A: 8.02 upbm affinity estimate (log intensity, higher = more binding, comparable within an allelic series)

Q: And the binding signal (ALX4 [8])?
A: 7.48 upbm affinity estimate (log intensity, higher = more binding, comparable within an allelic series)

Q: And the binding signal (PAX4 [9])?
A: 8.72 upbm affinity estimate (log intensity, higher = more binding, comparable within an allelic series)

Q: And the binding signal (ALX4 [10])?
A: 7.51 upbm affinity estimate (log intensity, higher = more binding, comparable within an allelic series)

Q: And the binding signal (ALX3 [11])?
A: 7.6 upbm affinity estimate (log intensity, higher = more binding, comparable within an allelic series)

Q: And the binding signal (PAX4 [12])?
A: 8.99 upbm affinity estimate (log intensity, higher = more binding, comparable within an allelic series)

Q: And the binding signal (ALX3 [13])?
A: 7.17 upbm affinity estimate (log intensity, higher = more binding, comparable within an allelic series)

Q: And the binding signal (PAX4 [14])?
A: 8.93 upbm affinity estimate (log intensity, higher = more binding, comparable within an allelic series)

Q: What about the binding signal (VAX1 [4]) of the same sequence?
A: 6.15 upbm affinity estimate (log intensity, higher = more binding, comparable within an allelic series)

Q: And the binding signal (ALX3 [15])?
A: 7.45 upbm affinity estimate (log intensity, higher = more binding, comparable within an allelic series)

Q: And the binding signal (ALX3 [16])?
A: 7.45 upbm affinity estimate (log intensity, higher = more binding, comparable within an allelic series)

Q: What about the binding signal (VAX1 [5]) of the same sequence?
A: 6.61 upbm affinity estimate (log intensity, higher = more binding, comparable within an allelic series)

Q: What about the binding signal (HOXA4) of the same sequence?
A: 9.68 upbm affinity estimate (log intensity, higher = more binding, comparable within an allelic series)

Q: And the binding signal (ALX3 [17])?
A: 7.54 upbm affinity estimate (log intensity, higher = more binding, comparable within an allelic series)

Q: What about the binding signal (PRRX1) of the same sequence?
A: 8.33 upbm affinity estimate (log intensity, higher = more binding, comparable within an allelic series)

Q: AATTAGCT was tested. Which binding signal (ALX4 [8]) did it give?
A: 13.6 upbm affinity estimate (log intensity, higher = more binding, comparable within an allelic series)

Q: What about the binding signal (PAX4 [9]) of the same sequence?
A: 11.7 upbm affinity estimate (log intensity, higher = more binding, comparable within an allelic series)

Q: What about the binding signal (ALX4 [10]) of the same sequence?
A: 12.7 upbm affinity estimate (log intensity, higher = more binding, comparable within an allelic series)

Q: What about the binding signal (ALX3 [11]) of the same sequence?
A: 8.34 upbm affinity estimate (log intensity, higher = more binding, comparable within an allelic series)

Q: What about the binding signal (PAX4 [12]) of the same sequence?
A: 10.4 upbm affinity estimate (log intensity, higher = more binding, comparable within an allelic series)

Q: What about the binding signal (ALX3 [13]) of the same sequence?
A: 12.2 upbm affinity estimate (log intensity, higher = more binding, comparable within an allelic series)

Q: What about the binding signal (PAX4 [14]) of the same sequence?
A: 10.9 upbm affinity estimate (log intensity, higher = more binding, comparable within an allelic series)

Q: And the binding signal (HESX1 [6])?
A: 8.93 upbm affinity estimate (log intensity, higher = more binding, comparable within an allelic series)

Q: And the binding signal (ALX3 [15])?
A: 10.3 upbm affinity estimate (log intensity, higher = more binding, comparable within an allelic series)

Q: What about the binding signal (HESX1 [7]) of the same sequence?
A: 10.4 upbm affinity estimate (log intensity, higher = more binding, comparable within an allelic series)

Q: What about the binding signal (ALX3 [16]) of the same sequence?
A: 9.87 upbm affinity estimate (log intensity, higher = more binding, comparable within an allelic series)

Q: What about the binding signal (HOXA4) of the same sequence?
A: 11.5 upbm affinity estimate (log intensity, higher = more binding, comparable within an allelic series)

Q: What about the binding signal (ALX3 [17]) of the same sequence?
A: 8.56 upbm affinity estimate (log intensity, higher = more binding, comparable within an allelic series)

Q: For CGCCCGAG, which binding signal (HOXB9) is on record?
A: 8.29 upbm affinity estimate (log intensity, higher = more binding, comparable within an allelic series)

Q: What does the source list for ACGGCTGG?
A: binding signal (PAX4 [9]): 9.35 upbm affinity estimate (log intensity, higher = more binding, comparable within an allelic series); binding signal (PAX4 [12]): 9.33 upbm affinity estimate (log intensity, higher = more binding, comparable within an allelic series); binding signal (PAX4 [14]): 9.33 upbm affinity estimate (log intensity, higher = more binding, comparable within an allelic series)

Q: With CCGGCGCG as the sequence, how does the binding signal (CRX [1]) read?
A: 8.33 upbm affinity estimate (log intensity, higher = more binding, comparable within an allelic series)

Q: What about the binding signal (CRX [2]) of the same sequence?
A: 8.4 upbm affinity estimate (log intensity, higher = more binding, comparable within an allelic series)

Q: What about the binding signal (CRX [3]) of the same sequence?
A: 8.36 upbm affinity estimate (log intensity, higher = more binding, comparable within an allelic series)

Q: Which results are given for ATTACGTA?
A: binding signal (CRX [1]): 10.5 upbm affinity estimate (log intensity, higher = more binding, comparable within an allelic series); binding signal (CRX [2]): 10.4 upbm affinity estimate (log intensity, higher = more binding, comparable within an allelic series); binding signal (CRX [3]): 10.2 upbm affinity estimate (log intensity, higher = more binding, comparable within an allelic series)
